From the OligoGym collection come the findings set out here.
Note: reference of the scale not given here.

One test concerns the target MAGOHB. The test is described as follows: pooled miR-30 sensor sort-seq; sequence = guide strand. The following applies: shRNA.
Sequence TACAATTTCAAGCTCCTGTCGG gave a sensor-assay potency score (higher = more potent) of 0.0556. TTTTCTGATCATCACATCATTT gave a sensor-assay potency score (higher = more potent) of -1.33. Sequence TCTTCTTTTGTAATTTCACTGT registered a sensor-assay potency score (higher = more potent) of -0.146.

The next test addresses MAGOH. The description is as above. The following applies: shRNA.
The sequence TATCTTAACTTCCCGTCCGGTC showed a sensor-assay potency score (higher = more potent) of -1.04. With TAAGCCTTCTGGATCCTTGGAT, the sensor-assay potency score (higher = more potent) was determined as 0.401. TTCTTGTAATTGCTGTTGTTGG returned a sensor-assay potency score (higher = more potent) of -1.26.

TTAACTTCCCGTCCGGTCGAAA displayed a sensor-assay potency score (higher = more potent) of -1.06.

TCTGATCATGACATCATTCTTG had a sensor-assay potency score (higher = more potent) of 0.0716.

As to TTTTCTGATCATGACATCATTC, the sensor-assay potency score (higher = more potent) was -1.16. With TCAAACTCCAGGAACTCGTGGC, the sensor-assay potency score (higher = more potent) is 0.562.

TCCAATAAGACTGAAGACCAAA came in with a sensor-assay potency score (higher = more potent) of -1.96. The sequence TAATAAAATACTCGTAAGCCTT registered a sensor-assay potency score (higher = more potent) of -0.986. Consider TTGATTGACATCAATAAGGGAA, for which the sensor-assay potency score (higher = more potent) amounted to 0.101. TTGGCATATCTTAACTTCCCGT displayed a sensor-assay potency score (higher = more potent) of -0.899. ATATCTTAACTTCCCGTCCGGT returned a sensor-assay potency score (higher = more potent) of -0.615.

The target of the next test is MALL. The description is as above. The following applies: shRNA.
TTCTCAGAAACAATCGTGGCAT: the sensor-assay potency score (higher = more potent) was determined as 0.00713. The sequence AAACAAGTAAGACAACAGGAAC had a sensor-assay potency score (higher = more potent) of -1.63. On the same count and under the same terms, next, TACAGGATGCCAGTGGTCCCGT: -0.996; TAATGTAGTAAATTCTTGGGTC: 0.801; AGTTTCTCAGAAACAATCGTGG: -1.29.

In turn, TTGTAAAATCCAAACAAGTAAG came in with a sensor-assay potency score (higher = more potent) of -1.62.

Sequence AATTAATGTAGTAAATTCTTGG came in with a sensor-assay potency score (higher = more potent) of -0.359. TTTCTCAGAAACAATCGTGGCA displayed a sensor-assay potency score (higher = more potent) of 0.81.

Sequence TAAGACAACAGGAACATCAAGG showed a sensor-assay potency score (higher = more potent) of -0.729. Still for that read-out and setting: next, TTAATGTAGTAAATTCTTGGGT: -0.194; TCTTTTGTAAAATCCAAACAAG: -1.37; TAAATGTCCAAACAAAGTGTGG: -1.11.

In a further test the target is MAMSTR. The test is described as above. The following applies: shRNA.
For TGCTGGAGTCAGATAAGTCAGC, the sensor-assay potency score (higher = more potent) was -1.36. The sequence TCGGCTTGGGGGTCTGCCCTGG showed a sensor-assay potency score (higher = more potent) of -0.566. Take TCCAGAGTCAGAGCCGCTGAGC: the sensor-assay potency score (higher = more potent) was -2.

Consider TGGAGTCAGATAAGTCAGCGGA, for which the sensor-assay potency score (higher = more potent) is -0.63. Sequence TGAAGTTCCAACTTGTGTGGGG displayed a sensor-assay potency score (higher = more potent) of 0.878.

In the case of TTGTCTCCGATCCTGTGTCTGC, the sensor-assay potency score (higher = more potent) was -0.79. Same read-out and setting: next, TTAGGAAGCAACTGCGCCCTCC: -0.483; TTCCTGCAGCTCCTCCTCCAGA: -1.58; TCTGAAGTTCCAACTTGTGTGG: -0.0798. Sequence TTGACCGAGCCCTGACGCCGGG returned a sensor-assay potency score (higher = more potent) of -1.2. The same measure, in the same setting: the value for TAGACTTGGTCCCCGACACTGG was -0.651; that for TGCTGCGCTGGGCTTGACCGAG was -1.43.
